Screening results deposited in PubChem BioAssay by National Center for Advancing Translational Sciences (NCATS).
KCNH2 3.1 block – KCNH2 3.1 (human) potassium channel inhibition; U2OS KCNH2 3.1, thallium flux FluxOr; stronger effect = lower value; hit rate 0.95% among 340,000; activity change, % (tested at about 1.8 µM);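 active = maximum activity change below -70%; inconclusive = maximum activity change from -70% to -50%; inactive = maximum activity change above -50%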;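 note: thallium influx rate constant from kinetic fluorescence after stimulation buffer; % is set by controls: 0 for no effect and ±100 for the full control effect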
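Thallium flux read-out: FluxOr dye with Red40 quencher in HBSS/HEPES, 45 min at RT. Rate constants from kinetic reads were normalized to positive and negative DMSO controls. Cells: U2OS virally expressing the 3.1 isoform.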
SW480 rerep – DNA re-replication induction in SW480 cells | SW480 DNA re-replication, Hoechst DNA content imaging, 48 h | Potency, µM (titrated, usually from 46.1 µM), without a hit: at the top dose re-replication activation, usual class: activators | hit rate 1.8% among 340,000 | AID 624297; note: potency is the fitted concentration of half-maximal effect; % of control where 0% means no effect; nearly all actives have a fitted effect of over 55% in size
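Image-based DNA-content assay: after two days of treatment, nuclei were labelled with the DNA dye Hoechst and imaged, and hits were compounds raising the count of nuclei showing high fluorescence intensity.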
hERG WT inh – blocks the wildtype human KCNH2 potassium channel | activity change, % at 1.84 µM | AID 720551 | U2OS, BacMam KCNH2, thallium flux FluxOr; stronger effect = lower value | Q12809 | hit rate 0.37% among 340,000;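 active = maximum activity change below -70%; inconclusive = maximum activity change between -70% and -50%; inactive = maximum activity change above -50%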; note: % is set by controls: 0 for no effect and ±100 for the full control effect
Target sequence (Q12809 whole entry, looked up): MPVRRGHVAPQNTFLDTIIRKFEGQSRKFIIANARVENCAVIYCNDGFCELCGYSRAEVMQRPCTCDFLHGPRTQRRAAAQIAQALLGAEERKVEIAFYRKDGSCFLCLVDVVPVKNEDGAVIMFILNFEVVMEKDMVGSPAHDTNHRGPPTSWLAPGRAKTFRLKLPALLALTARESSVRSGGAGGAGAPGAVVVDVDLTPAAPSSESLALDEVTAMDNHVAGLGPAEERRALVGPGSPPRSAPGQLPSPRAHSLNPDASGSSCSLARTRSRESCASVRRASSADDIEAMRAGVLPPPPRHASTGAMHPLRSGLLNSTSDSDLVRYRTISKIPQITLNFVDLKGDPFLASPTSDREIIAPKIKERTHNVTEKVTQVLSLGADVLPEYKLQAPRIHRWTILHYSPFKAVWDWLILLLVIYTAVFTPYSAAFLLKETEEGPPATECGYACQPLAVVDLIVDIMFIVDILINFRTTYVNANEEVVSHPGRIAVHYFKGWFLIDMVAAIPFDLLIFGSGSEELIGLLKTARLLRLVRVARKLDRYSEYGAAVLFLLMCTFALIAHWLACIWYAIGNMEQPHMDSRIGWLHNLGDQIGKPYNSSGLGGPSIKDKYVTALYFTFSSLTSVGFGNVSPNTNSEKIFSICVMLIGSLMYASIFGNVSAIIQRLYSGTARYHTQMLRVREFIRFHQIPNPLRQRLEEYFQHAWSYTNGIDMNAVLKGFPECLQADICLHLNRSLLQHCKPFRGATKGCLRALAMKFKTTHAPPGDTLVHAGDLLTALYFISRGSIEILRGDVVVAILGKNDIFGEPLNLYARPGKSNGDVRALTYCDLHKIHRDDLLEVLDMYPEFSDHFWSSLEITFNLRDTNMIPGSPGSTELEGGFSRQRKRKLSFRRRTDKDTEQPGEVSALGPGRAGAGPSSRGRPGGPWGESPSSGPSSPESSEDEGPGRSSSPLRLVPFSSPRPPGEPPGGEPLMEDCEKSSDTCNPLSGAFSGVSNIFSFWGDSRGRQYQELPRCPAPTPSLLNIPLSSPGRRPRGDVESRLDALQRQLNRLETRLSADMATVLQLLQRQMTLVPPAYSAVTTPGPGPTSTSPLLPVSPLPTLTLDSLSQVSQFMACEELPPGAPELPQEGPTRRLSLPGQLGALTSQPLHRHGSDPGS
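U2OS cells were transduced with wild-type KCNH2 virus (2.03 x 10^8 / mL) for 4 h at room temperature, then cultured overnight at 37 C. Thallium flux was read with FluxOr dye. Rate constants were normalized to DMSO controls.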
KB-V1 MDR tox – KB-V1 MDR subline cytotoxicity; KB-V1 MDR cells viability, CellTiter-Glo, 72 h; Potency, µM (top dose mostly 46.1 µM), most hits filed as cytotoxic; hit rate 3.4% among 400,000; note: potency is the fitted concentration of half-maximal effect; % is set by controls: 0 for no effect and ±100 for the full control effect; nearly all actives have a fitted effect of over 60% in size
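Potencies derive from concentration-effect curves fitted to normalized luminescence (CellTiter-Glo) of KB-V1 cells treated for 72 h at 37 degrees C in phenol-red-free DMEM containing 10% FBS.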
KB-3-1 cytotox – kills parental KB-3-1 adenocarcinoma cells; Potency, µM (doses to about 46.1 µM), usual class: cytotoxic; AID 1347075; KB-3-1 viability, CellTiter-Glo ATP luminescence, 72 h; hit rate 1.4% among 400,000; note: potency is the fitted concentration of half-maximal effect; % is set by controls: 0 for no effect and ±100 for the full control effect; nearly all actives have a fitted effect of over 60% in size
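Parental KB-3-1 adenocarcinoma cells in phenol-red-free DMEM with 10% FBS were pin-treated with compounds at several concentrations, incubated 72 h at 37 °C, and viability read by CellTiter-Glo luminescence; concentration-effect curves were fitted after normalization.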
MCF10A rerep – DNA re-replication induction in MCF 10a cells; MCF 10A DNA re-replication, Hoechst nuclear intensity, 48 h; Potency, µM (highest dose often 46.1 µM), for the others: at the highest dose activity, positive = re-replication, most hits filed as activators; hit rate 2.9% among 350,000; note: potency is the fitted concentration of half-maximal effect; % of control where 0% means no effect; nearly all actives have a fitted effect of over 50% in size
* hit, by the source's call; i = inactive; u = inconclusive; x = no result shown; [ ] = another dose, or the depositor's remark. Sampled rows, rich in hits. Any-hit rate of the full collection: about 7.6%. Unless noted, calls come from the whole dose curve; as a rule, active = well fitted curve in the direction sought with a large enough effect; inconclusive = small, poorly fitted or top-dose-only effect, or another doubt; inactive = no such curve, though single readings can be large; an effect the other way counts as inactive or inconclusive.

SMILES | KCNH2 3.1 block | SW480 rerep | hERG WT inh | KB-V1 MDR tox | KB-3-1 cytotox | MCF10A rerep
O=C(Nc1cccnc1Cl)c1cc2c(s1)-c1ccccc1OC2 | -3 | 134% | -4 | i | i | 18µM*
COc1ccc(NC(=O)CSc2n[nH]c(-c3ccncc3)n2)cc1Cl | 3 | -9% | 9 | u | i | 0%
COc1cc2c(cc1NC(=S)Nc1cccc3ccccc13)oc1ccccc12 | 5 | 0% | 1 | i | i | 3%
O=C(CCCc1ccccc1)NC(c1ccco1)c1cc(Cl)c2cccnc2c1O (stereo unspecified) | x | x | x | i | u | x
CCC(C(=O)O)P(=O)(c1ccc(Cl)cc1)c1ccc(Cl)cc1 (stereo unspecified) | 1 | -5% | 3 | i | i | -8%
Cc1[nH]c2ccccc2c1C(O)CN1CCN(c2cccc(C(F)(F)F)c2)CC1 (stereo unspecified) | -33 | -2%[9.22 µM] | 13 | u | 15µM* | u
CCN1C(=O)[C@H]2[C@@H](c3ccc(Cl)cc3)N3C(=O)CN(CCOC)C(=O)[C@@]3(C)[C@H]2C1=O | 16 | -2% | 0 | i | i | -2%
COC(=O)[C@]12CCCCC=C1N(Cc1ccc(Cl)cc1Cl)C(=O)[C@H](CC(=O)N1CCN(C(=O)c3ccco3)CC1)C2 | x | x | x | i | u | x
FC(F)(F)c1cc(C(F)(F)F)c2ccc(N3CCN(c4ccc(Cl)cc4)CC3)nc2n1 | -90* | -22% | 1 | i | i | 3%
O=C(c1ccc(-c2cccc([N+](=O)[O-])c2)o1)N1CCN(c2ccc([N+](=O)[O-])cc2)CC1 | -116* | 4% | -111* | i | i | 1%
CC(C(=O)NCCN1CCOCC1)(c1ccccc1)c1ccccc1 | 1 | -8% | 3 | i | i | -1%
CCCCCn1ccc(=N)cc1 | -14 | 4% | -6 | i | i | -2%
Cc1ccc(S(=O)(=O)N2CCN(c3ccc(C(=O)N4CCOCC4)cc3[N+](=O)[O-])CC2)cc1 | 3 | -6% | -1 | 2.9µM* | i | u
COC(=O)c1sc2nc(C)cc(C)c2c1N | 4 | 2% | 0 | i | i | 9%
NC(=S)N/N=C/c1c[nH]c2ccc(OCc3ccccc3)cc12 | 2 | 0% | -8 | i | i | 16%
COC(=O)CN1C(=O)N/C(=C/c2ccc(OC)cc2)C1=O | 4 | 0% | -12 | i | i | 0%
COc1cccc(-c2cc(C(F)(F)F)n3ncc(S(=O)(=O)c4ccccc4)c3n2)c1 | -1 | 8.2µM* | 9 | i | i | 7.3µM*
COc1ccc2c(c1)c(N1CCCC1=O)c(C(=O)Nc1ccc(Cl)cc1C)n2C | x | x | x | i | i | x
CC(C)OCCCn1c(=NC(=O)c2ccncc2)c(C#N)cc2c(=O)n3ccccc3nc21 | 5 | -9% | -12 | i | i | -8%
COc1ccc(-c2csc(/C(C#N)=C/Nc3ccc4c(c3)OCCO4)n2)cc1 | 5 | 2.3µM* | x | i | i | 2.1µM*
Cc1ccccc1-c1nc(CN2CCC(C(=O)NCCC3=CCCCC3)CC2)c(C)o1 | -71* | u | -78* | u | u | u
O=C(CCl)Nc1cccc(S(=O)(=O)N2CCCCCC2)c1 | -9 | 13µM* | 3 | 23µM* | 16µM* | u
COc1c(Cl)cc(C(=O)Nc2ccccc2-c2ccccc2)cc1Cl | 0 | 7% | 2 | 15µM* | 21µM* | u
N=c1c(C(=O)NCC2CCCO2)cc2c(=O)n3ccccc3nc2n1Cc1cccnc1 (stereo unspecified) | -12 | 10µM* | 28 | i | i | 13µM*
Cc1cccc(N(C)S(=O)(=O)c2ccc3[nH]cc(C(=O)N4CCOCC4)c(=O)c3c2)c1 | -16 | -2% | -8 | u | i | -3%
SMILES | KCNH2 3.1 block | SW480 rerep | hERG WT inh | KB-V1 MDR tox | KB-3-1 cytotox | MCF10A rerep
CCCC(c1nnnn1CC1CCCO1)N1CCN(c2cc(Cl)ccc2C)CC1 (stereo unspecified) | -1 | 19% | -5 | u | u | 5.2µM*
N=c1c2c(n(Cc3ccc(F)cc3)c3c1CCC3)CCC2 | -19 | -4% | 12 | i | i | -3%
CCCCN(C)C(=O)Cn1c(C2CC(=O)N(c3ccc(C)cc3)C2)nc2ccccc21 (stereo unspecified) | x | x | x | i | i | x
COc1cc2cc(C(=O)N(C)C3CCS(=O)(=O)C3)[nH]c2cc1OC (stereo unspecified) | 3 | -9% | -6 | i | i | 0%
O=C(NCc1cccnc1)c1ccccc1NS(=O)(=O)c1ccc(F)cc1F | -1 | -3% | 2 | i | i | 6%
COCCNC(=O)/C(C#N)=C/C=C/c1ccccc1[N+](=O)[O-] | 14 | 23% | -11 | u | i | 15µM*
C/C(CC(=O)Nc1ccc(Cl)c(C(F)(F)F)c1)=N\NC(=O)c1ccccc1O | 9 | 107% | -3 | 18µM* | u | u
N#Cc1ccc(CN2C=NS(=O)(=O)c3ccccc32)cc1 | 1 | -6% | 2 | i | i | 3%
CC(C)Cc1ccc(CN2CCC(n3nccc3NC(=O)C3CCCC3)CC2)cc1 | -103* | 109% | -73* | i | i | 12%
Cc1cc(NC(c2cccnc2)c2ccc3cccnc3c2O)no1 (stereo unspecified) | -25 | 1.5µM* | 17 | u | u | 10µM*
COc1ccc(CCNS(=O)(=O)c2ccc(-c3ccc(=O)[nH]n3)o2)cc1OC | 10 | u | -1 | u | i | 0%
COc1ccc(OC2OC3COC(C)(C)OC3C(O)C2NC(C)=O)cc1 (stereo unspecified) | 3 | -8% | 10 | u | i | -5%
Cc1ccc(S(=O)(=O)N2CCCCC2)cc1NC(=O)Cn1ccsc1=N | -12 | -6% | 11 | i | i | 1%
Cc1cc(=O)[nH]c2ccc(O)cc12 | x | x | x | i | i | x
CCOc1ccc(CCNC(=O)Cn2nc(C)c3c(C)n(-c4ccccc4)nc3c2=O)cc1 | 12 | -11% | -7 | i | i | 0%
COc1ccc(OCCCC(=O)OCC(=O)N2CCN(S(=O)(=O)c3ccc(C)cc3C)CC2)cc1 | -22 | 0% | -5 | i | i | 28%
c1ccc2c(c1)CCN(c1nc3cc4c(cc3s1)OCCO4)C2 | 11 | 4% | -4 | u | u | 15µM*
O=C(N/C(=C/c1cccc(Br)c1)C(=O)N1CCOCC1)c1ccco1 | -6 | x | 5 | i | i | x
CCC(c1nnnn1C(C)(C)C)N1CCN(C2CCCC2)CC1 (stereo unspecified) | -3 | 1% | -4 | i | i | -16%
